# Measurements as given in PubChem BioAssay (NCATS).
# Results filed as inconclusive are left out. Unmarked numbers belong to inactive results. Calls of active or inactive are those of the source. Calls follow the shape of the dose curve; as a rule, active = well fitted inhibition curve with a large enough effect; inconclusive = small, poorly fitted or top-dose-only effect; inactive = flat fitted curve, though single readings scatter.
# Experiment: qHTS for Inhibitors of Plasmodium falciparum (7G8) proliferation (AID 504316); also: nearly all actives have a fitted effect of over 65% in size;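 as to activity change, negative = inhibition: 0% = DMSO vehicle and -100% = 0.29 µM artemisinin full kill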
# Conditions: P. falciparum 7G8 in erythrocytes, SYBR Green DNA, 72 h; series mostly up to 6.7 µM; activity change, negative = inhibition: at the top concentration
# How it was run: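 Erythrocytes infected with P. falciparum line (0.3% parasitemia, 2.5% hematocrit final) incubated with compounds 72 h at 37 °C, 5% CO2; SYBR Green lysis buffer added, fluorescence read next day. Normalized to 0.29 uM artemisinin and DMSO.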
# Potency is read from the fitted curve at half-maximal effect.
SMILES,"activity change, negative = inhibition [%]",Potency
Cc1ccc(S(=O)(=O)N[C@@H]2COC(=O)[C@@H](C)COC(=O)CC=C[C@H]2C)cc1,6.45,–
COC(=O)CCCC1=CC2=C(c3ccccc3)C(=O)C(C)(OC(=O)C3CCCC3)C(=O)C2=CN1CCc1ccccn1 (stereo not given),–,inactive
COC/C=C/C1=CC2=CC(=O)C(C)(OC(=O)c3cnc4ccccc4n3)C(=O)C2=CN1c1ccccc1 (stereo not given),-8.64,–
CCCCc1nc2c(c3c1C[C@H](C)OC3)CN(C(=O)NCc1ccco1)CC2,–,inactive
CCOC(=O)CN1C(=O)N[C@@H](c2cccs2)C(C(=O)OC)=C1C,-0.726,–
COc1ccc(C2=CC3=C(Br)C(=O)C(C)(OC(=O)c4ccco4)C(=O)C3=CO2)cc1 (stereo not given),10.3,–
CC1(OC(=O)C2CCCC2)C(=O)C=C2C=C(c3ccsc3)N(CCCCO)C=C2C1=O (stereo not given),–,inactive
COc1cccc(CC(=O)N2CCc3nc(-c4ccccc4)c4c(c3C2)CO[C@@H](C)C4)c1,–,inactive
COC(=O)[C@@H]1[C@H](CCc2ccccc2)NC(=O)N(Cc2ccccc2)[C@H]1C,1.01,–
CC1(OC(=O)CCc2ccccc2)C(=O)C=C2C=C(c3ccc(C#N)cc3)N(CCN3CCOCC3)C=C2C1=O (stereo not given),2.13,–
COC(=O)C1=C(C)N(Cc2ccccc2)C(=O)N[C@H]1c1ccco1,0.278,–
CC(C)CN1C=C2C(=O)C(C)(OC(=O)C3CCCC3)C(=O)C=C2C=C1c1ccsc1 (stereo not given),-2.45,–
COC(=O)CCC(=O)OC1(C)C(=O)C2=CN(CC(C)C)C(c3ccc(OC)cc3)=CC2=C(Br)C1=O (stereo not given),-5.97,–
COC/C=C/C1=CC2=CC(=O)C(C)(OC(=O)c3cnc4ccccc4n3)C(=O)C2=CN1CCc1c[nH]c2ccccc12 (stereo not given),-5.31,–
COC/C=C/C1=CC2=CC(=O)C(C)(OC(=O)c3cnc4ccccc4n3)C(=O)C2=CN1c1cccc(C#N)c1 (stereo not given),-1.57,–
COCCN1C=C2C(=O)C(C)(OC(=O)CCC(=O)OC)C(=O)C(Br)=C2C=C1c1ccc(OC)cc1 (stereo not given),-0.635,–
CCCC[C@]12Cc3c(ccc4ccccc34)[C@H](O1)C1=C(O2)C(=O)c2ccccc2C1=O,–,1.51 µM (active)
COC(=O)N1C2=C(c3ccccc3[C@@H]1CC(=O)Nc1ccc3cc4ccccc4cc3c1)[C@@H]1C(=O)N(c3ccccc3)C(=O)[C@@H]1[C@H](C)C2,–,1.9 µM (active)

SMILES,"activity change, negative = inhibition [%]",Potency
COC(=O)C1=C(C(=O)OC)[C@@H]2N(C)c3ccccc3[C@@]23C[C@@H](C(=O)OC)N(S(=O)(=O)c2ccc(C)cc2)C3=N1,-13.3,–
COC(=O)CCC(=O)OC1(C)C(=O)C2=CN(CC3CC3)C(c3ccc(OC)cc3)=CC2=C(Br)C1=O (stereo not given),-2.23,–
CCCCC1=CC2=CC(=O)C(C)(OC(=O)CC)C(=O)C2=CN1C1CCCCC1 (stereo not given),4.94,–
CCCCC1=CC2=CC(=O)C(C)(OC(=O)CC)C(=O)C2=CN1CCCOC(C)C (stereo not given),-12.7,–
COC(=O)C1=C(C(=O)OC)[C@@H]2N(C)c3ccccc3[C@@]23C[C@@H](C(=O)OC)N(C(C)=O)C3=N1,4.18,–
CCOC(=O)NN=C1C[C@@H](O)[C@@H](O)[C@@H]2[C@H]3C(=O)N([C@@H](C)c4ccccc4)C(=O)[C@@H]3CC[C@@H]12,11,–
CC1(OC(=O)CCc2ccccc2)C(=O)C=C2C=C(c3ccc(C#N)cc3)N(CCc3ccccn3)C=C2C1=O (stereo not given),5.76,–
COC(=O)CCCC1=CC2=CC(=O)C(C)(OC(=O)c3cccs3)C(=O)C2=CN1c1ccc(CO)cc1 (stereo not given),7.61,–
CC1(C)O[C@@H](C(O)(c2cc(F)c(F)c(F)c2)c2cc(F)c(F)c(F)c2)[C@H](C(O)(c2cc(F)c(F)c(F)c2)c2cc(F)c(F)c(F)c2)O1,–,0.379 µM (active)
CC1(OC(=O)c2ccc(Cl)nc2)C(=O)C=C2C=C(C3CC3)OC=C2C1=O (stereo not given),-15,–
COC(=O)C1=C(C(=O)OC)[C@@H]2N(C)c3ccc(OC)cc3[C@@]23C[C@@H](C(=O)OC)N=C3N1,0.585,–
COCCN1C(=O)N(C)[C@@H](c2ccccc2)C(C(C)=O)=C1C,-13.1,–
COCCN1C(=O)N[C@@H](c2cccc(C(F)(F)F)c2)C(C(=O)OC)=C1C,-2.25,–
COC/C=C/C1=CC2=CC(=O)C(C)(OC(=O)c3cnc4ccccc4n3)C(=O)C2=CN1C1CC1 (stereo not given),-13.2,–
CCN1C(=O)N[C@@H](c2ccco2)C(C(C)=O)=C1C,3.74,–
CC[C@@H](C)CN1C(=O)N[C@@H](c2ccccc2)C(C(=O)OC)=C1C,-12.4,–
COCCN1C(=O)N[C@@H](c2cccc(F)c2)C(C(C)=O)=C1C,2.85,–
